Laboratory results taken from PubChem BioAssay (Tox21).
Unmarked numbers belong to inactive results. Calls follow the shape of the full dose curve.

Molecular target: Thyrotropin-releasing hormone receptor (Homo sapiens) (UniProt P34981)
Assay: qHTS assay to identify small molecule agonists of the thyrotropin-releasing hormone receptor (TRHR) signaling pathway (AID 1346891);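 also: HEK293 cells expressing TRHR with calcium dye readout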
Settings: TRHR-HEK293 calcium fluorescence, agonist mode; series mostly up to 57.6 µM; activation: at the top concentration
Description: National Center for Advancing Translational Sciences [NCATS] NIH Chemical Genomics Center [NCGC] U.S. Environmental Protection Agency [EPA] National Institutes of Environmental Health Sciences [NIEHS] National Toxicology Program [NTP] Assay overview: Thyrotropin-releasing hormone (TRH) receptor (TRHR) is a G-protein-coupled receptor which binds the tripeptide thyrotropin releasing hormone. TRHR is found in the brain and, when bound by TRH, acts (through phospholipase C) to increase intracellular inositol trisphosphate. It plays a crucial role in the anterior pituitary where it controls the synthesis and secretion of thyroid stimulating hormone and prolactin. The TRHR-Hek293 assay is a cell-based assay, and it has the potential to screen G protein-coupled receptors. A compound/drug can either activate (agonist) or suppress (antagonist) GPCRs that can be monitored by levels of intracellular calcium. Using this assay, the Tox21 10K compound library was screened to identify potential TRHR agonists.
Assay Protocol Summary: The TRHR-Hek293 cells were dispensed at 1500cells/4uL/well in 1536-well black-clear bottom plates using a Multidrop dispenser. After the assay plates were incubated at a 37 C/5% CO2 incubator for 18 hours, 4 uL of Dye-Loading Solution was added to each well. The plates were incubated at 37 C for 2 hours. For agonist mode, 23 nL of compounds dissolved in DMSO, positive controls or DMSO only was transferred to the assay plate by a pin tool. The fluorescence intensity in the plates was measured using FDSS 7000EX kinetic plate reader for 3 min at 1 sec intervals. Each test compound was measured at 15 concentrations and in triplicates.
% is scaled to controls: 0 for no effect and ±100 for the full control effect.

Thyrotropin-releasing hormone receptor (Homo sapiens), sequence (P34981 whole entry, looked up): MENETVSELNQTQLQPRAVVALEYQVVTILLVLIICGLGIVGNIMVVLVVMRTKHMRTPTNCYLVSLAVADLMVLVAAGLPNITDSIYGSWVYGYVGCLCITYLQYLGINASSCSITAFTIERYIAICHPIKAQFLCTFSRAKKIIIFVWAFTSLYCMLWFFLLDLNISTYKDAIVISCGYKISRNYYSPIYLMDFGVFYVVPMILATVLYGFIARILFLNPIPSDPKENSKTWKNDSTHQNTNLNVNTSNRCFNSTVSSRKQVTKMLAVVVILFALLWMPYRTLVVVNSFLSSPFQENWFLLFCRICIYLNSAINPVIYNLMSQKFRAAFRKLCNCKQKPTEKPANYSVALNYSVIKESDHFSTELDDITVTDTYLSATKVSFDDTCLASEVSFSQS

| SMILES | activation |
| --- | --- |
| N=C(N)S(=O)O | 0.108% |
| CC1(C)S[C@@H]2[C@H](NC(=O)Cc3ccccc3)C(=O)N2[C@H]1C(=O)O (tested in a mixture with another compound) | -0.0492% [at 26.5 µM] |
| NNC(=O)CCCCC(=O)NN | 0.278% |
| Cc1ccc(O)c(C(=O)c2ccccc2)c1 | 1.09% |
| O=C1c2ccccc2C(=O)N1CO | 0.0346% |
| C[Si](C)(C)O[Si](O)(O)O | 0.284% |
| C=CC(C)(CCC=C(C)C)OC(=O)C(C)C (stereo not given) | -1.26% |
| O=C1Nc2ccccc2C1=O | 4.73% |
| CC1(C)CC(N)CC(C)(C)N1 | 0.375% |
| CCc1ncc(C)[nH]1 | -0.0309% |
| CC(=O)Nc1ccc(S(=O)(=O)Nc2cc(C)on2)cc1 | -0.15% [at 26.5 µM] |
| COC(=O)C(c1ccccc1Cl)N1CCc2sccc2C1 (stereo not given) | 0.0391% [at 26.5 µM] |
| NS(=O)(=O)c1cc2c(cc1C(F)(F)F)NCNS2(=O)=O | 0.866% [at 26.5 µM] |
| O=C(O)COc1ccc2ccccc2c1 | -0.209% |
| C[n+]1ccccc1/C=N/O | -0.119% [at 26.5 µM] |
| O=c1[nH]c(=O)c2cn[nH]c2[nH]1 | 1.17% |
| N[C@H]1C(O)O[C@H](CO)[C@@H](O)[C@@H]1O (stereo not given in full) | 0.557% [at 26.5 µM] |
| CCc1ccc(CC)cc1 | 0.126% |
| c1coc(Cn2cccc2)c1 | 2.51% |
| Cc1ccccc1C#N | 0.17% |

| SMILES | activation |
| --- | --- |
| CCOC(=O)COc1ccc2c(C)c(CCN(CC)CC)c(=O)oc2c1Cl | 0.0701% [at 26.5 µM] |
| CCCC(=O)C(CC)Sc1ccoc1C (stereo not given) | -0.995% |
| CCN1CCN(C(=O)N[C@@H](C(=O)N[C@@H]2C(=O)N3[C@@H]2SC(C)(C)[C@H]3C(=O)O)c2ccccc2)C(=O)C1=O | -0.271% [at 26.5 µM] |
| CCCCCCCCCCCBr | 0.0759% [at 26.5 µM] |
| COC(C)(C)CC(C)=O | 0.374% |
| CNCCc1ccccn1 | -0.083% [at 26.5 µM] |
| NC[C@H]1O[C@H](O[C@H]2[C@H](O)[C@@H](O[C@H]3O[C@H](CO)[C@@H](O)[C@H](N)[C@H]3O)[C@H](N)C[C@@H]2N)[C@H](N)[C@@H](O)[C@@H]1O | -0.0664% [at 11.8 µM] |
| CC(=O)c1ccc(O)c(C(N)=O)c1 | -0.198% [at 26.5 µM] |
| CCCCC(O)/C=C(C)/C=C/C=C/C(=O)N1CCCC1=O (stereo not given) | 0.0585% [at 26.5 µM] |
| Cc1ccc2cccnc2c1 | -0.399% |
| Cc1ccc(O)c([N+](=O)[O-])c1 | -0.0923% |
| CCCCCCCCCCCCCCBr | 0.0377% |
| CCCCCCC(=O)c1ccccc1 | 0.0916% |
| C=CCCCCCCCCCCCCCC | -0.0775% [at 11.8 µM] |
| CN(C)CCc1c[nH]c2ccc(C[C@H]3COC(=O)N3)cc12 | 0.0714% [at 26.5 µM] |
| O=C(O)P(=O)(O)O | 0.153% [at 26.5 µM] |
| CC(C)(C)C(=O)CC(=O)C(C)(C)C | 0.366% |
| CCNC(=O)C(C)OC(=O)Nc1ccccc1 (stereo not given) | -0.0245% |
| C=CCN(CC=C)CC=C | -0.312% |
| O=S(=O)(O)c1ccc(Cl)cc1 | -0.0812% |
